Bioassay records (PubChem BioAssay)
The full list was thinned out, with hits kept by preference.
12-LOX inh: inhibitors of human 12S-lipoxygenase ALOX12; P18054; purified 12hLO, xylenol orange hydroperoxide absorbance; Potency, µM (series often up to 108 µM), inactives show top-dose activity change, negative = inhibition, usual class: inhibitors; 580,000 tested, 1.1% active; AID 1671190; also: potency is read from the fitted curve at half-maximal effect
Target sequence (P18054 whole entry, looked up): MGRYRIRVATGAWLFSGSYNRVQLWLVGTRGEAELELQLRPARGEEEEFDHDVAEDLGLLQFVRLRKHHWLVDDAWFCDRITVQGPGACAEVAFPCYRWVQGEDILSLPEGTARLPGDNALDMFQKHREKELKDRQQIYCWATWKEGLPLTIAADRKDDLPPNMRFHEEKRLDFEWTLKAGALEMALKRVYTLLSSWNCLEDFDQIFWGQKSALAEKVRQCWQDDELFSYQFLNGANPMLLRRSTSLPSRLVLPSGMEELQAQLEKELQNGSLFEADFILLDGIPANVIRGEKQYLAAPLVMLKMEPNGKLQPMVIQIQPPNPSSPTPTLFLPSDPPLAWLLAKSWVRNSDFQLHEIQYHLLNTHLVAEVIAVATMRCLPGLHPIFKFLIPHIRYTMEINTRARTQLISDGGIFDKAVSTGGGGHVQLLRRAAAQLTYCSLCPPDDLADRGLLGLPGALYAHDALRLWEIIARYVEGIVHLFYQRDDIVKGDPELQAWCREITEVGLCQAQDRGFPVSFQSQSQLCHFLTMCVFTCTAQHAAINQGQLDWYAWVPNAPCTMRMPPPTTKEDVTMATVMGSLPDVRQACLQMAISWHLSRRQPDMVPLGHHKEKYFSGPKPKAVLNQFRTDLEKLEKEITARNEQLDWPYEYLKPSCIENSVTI
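Purified human 12hLO at 150 nM in 25 mM Hepes, 0.01% Triton X-100, pH 7.0, preincubated 15 min at room temperature with compound. Reaction started with 40 uM arachidonic acid, 30 min at room temperature. Hydroperoxide measured by Fe-xylenol orange, 573/405 nm absorbance ratio.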
HT1080 IDH1KD tx: toxicity to HT-1080 IDH1 knockdown cells (counter line); HT-1080 IDH1 knockdown viability, ATP luminescence, 48 h; Potency, µM (series often up to 46.1 µM), without a hit: top-dose activity, negative = toxicity, most hits filed as cytotoxic; 360,000 tested, 2% active; AID 686971;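 also: potency is read from the fitted curve at half-maximal effect; 0% = DMSO wells and -100% = cell-free medium wells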
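Cytotoxicity counter-line: IDH1KD HT-1080, 48 h, CellTiter-Glo. Curves classed by r2, magnitude and activity.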
IL1B secr inh: blocks inflammasome-driven IL-1 beta release; 360,000 tested, 4.7% active; AID 743279; THP-1 LPS/ATP IL-1B secretion, AlphaLISA, 16 h; stronger effect = lower value; activity change, % at 57.5 µM; in the data active = activity change below about -50%; inconclusive = mostly about -30% to -49%
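THP-1 cells pretreated 1 hr with compounds (up to 57.5 uM final), then stimulated with LPS (250 ng/mL final) plus ATP (1.25 mM final); secreted IL-1B measured by AlphaLISA after 16 hr, decreased signal indicating inhibition.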
TDP1 cell noCPT: qHTS for Inhibitors of human tyrosyl-DNA phosphodiesterase 1 (TDP1): qHTS in cells in absence of CPT. Potency, µM (highest dose often 46.2 µM), for the others: at the top dose activity change, negative = growth inhibition, hits mostly inhibitors. 420,000 tested, 15% active. DT40 Tdp1-/- hTDP1 cells, no CPT, ATP luminescence, 48 h; also: potency is read from the fitted curve at half-maximal effect; nearly all actives have a fitted effect of over 55% in size
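Chicken DT40 Tdp1-/- cells stably complemented with human TDP1 were seeded at 400 cells/well with DMSO in place of 20 nM camptothecin. After compound pinning, cells grew at least 48 hr at 37 °C; viability read by CellTiter-Glo luminescence.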
HT1080-NT tox: kills 2HG-producing HT-1080-NT fibrosarcoma cells. HT-1080-NT fibrosarcoma viability, CellTiter-Glo ATP luminescence, 48 h. Potency, µM (doses to about 46.1 µM), inactives show at the highest dose activity, negative = less viability, actives largely listed as cytotoxic. 360,000 tested, 1.6% active. AID 686970;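 also: NT is the 2HG producing partner of a matched IDH1 knockdown line; potency is read from the fitted curve at half-maximal effect; 0% = DMSO-treated cells and -100% = media-only wells without cells; nearly all actives have a fitted effect of over 55% in size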
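Viability of the 2HG-overproducing fibrosarcoma line after 48 hours of compound exposure at 37 degrees C was determined by luminescence with CellTiter-Glo, and concentration-effect curves were then fitted and categorized.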
DT40 TDP1 CPT: DT40-hTDP1 cell growth loss with CPT. chicken DT40 Tdp1-/-;hTDP1 cells + 20 nM CPT, ATP luminescence, 48 h. Potency, µM (titrated, usually from 46.2 µM), inactives show at the highest dose activity change, negative = growth inhibition, actives largely listed as inhibitors. 420,000 tested, 12% active. AID 686979; also: potency is read from the fitted curve at half-maximal effect; nearly all actives have a fitted effect of over 55% in size
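Chicken DT40 Tdp1-/- cells complemented with human TDP1, 400 cells/well, exposed to compounds plus 20 nM camptothecin for at least 48 h at 37 C; viability read as ATP content by CellTiter-Glo luminescence.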
Active calls of the source: *; ? = inconclusive; . = no result given; [ ] = another dose, or the depositor's remark. Unless noted, calls follow the shape of the dose curve; as a rule, active = well fitted curve in the direction sought with a large enough effect; inconclusive = small, poorly fitted or top-dose-only effect, or another doubt; inactive = no such curve, though single readings can be large; an effect the other way counts as inactive or inconclusive. Unless noted, % is scaled to controls: 0 for no effect and ±100 for the full control effect.

SMILES	12-LOX inh	HT1080 IDH1KD tx	IL1B secr inh	TDP1 cell noCPT	HT1080-NT tox	DT40 TDP1 CPT
Cc1ccc(S(=O)(=O)N2CCN(c3ncnc4c3nnn4-c3ccccc3)CC2)c(C)c1	-1%	.	.	.	.	.
O=C(NCc1ccc(C(F)(F)F)cc1)O[C@H]1CC[C@@]23CCCN2C(=O)CCC[C@H]3[C@H]1Cc1ccccc1	1%	.	.	.	.	.
Cc1ccc2c(c1)-c1nc(-c3ccc4c(c3)NC(=O)CO4)cc(-c3ccc(Cl)cc3)c1CO2	0%	.	.	1.3µM*	.	1.5µM*
O=C(Nc1ccc2c(c1)OCCO2)c1ccccc1F	28%	-1%	-9	15µM*	0%	7.3µM*
CC(C)(C)NC(=O)N1CCCC1c1noc(COc2ccc(F)cc2)n1 (stereo not drawn)	5%	.	.	.	.	.
N#Cc1cccc(CNCC(c2ccccc2)N2CCCC2)c1 (stereo not drawn)	6%	.	.	.	.	.
CC(=O)c1cccc(NC(c2ccc(F)cc2)c2nnc(-c3ccccc3)o2)c1 (stereo not drawn)	?	.	.	18µM*	.	?
O=C1CSc2sc(=S)sc2SC1	5µM*	.	.	.	.	.
CCCN(CC1CC1)c1oc(-c2ccc(F)cc2)nc1C#N	-14%	.	.	.	.	.
CN(C)CCCN(C(=O)c1ccc([N+](=O)[O-])s1)c1nc2cc3c(cc2s1)OCCO3	-19%	-2%	-96*	3.3µM*	-2%	2.9µM*
O=C(NCCc1ccc(Cl)cc1)c1ccc2c(c1)N(Cc1ccc(F)cc1Cl)C(=O)CS2	-18%	.	.	6.5µM*	.	?
CCOC(=O)CN1N=C(/C=C/c2ccccc2)CCC1=O	-4%	3%	-5	-10%	-1%	-21%
COc1cc(OC)c2c(C)cc(=O)oc2c1C(CCN1CCOCC1)c1ccc(N(C)C)cc1 (stereo not drawn)	1%	-25%	0	16µM*	-7%	5.2µM*
C[S+](=O)([O-])c1ccc(-c2nc(C(=O)N3CCCC3)n3ccncc23)cc1	-2%[6.33 µM]	.	.	.	.	.
CCN(CC)S(=O)(=O)c1ccc(NC(=O)c2ccc3c(=O)n4c(nc3c2)CCCCC4)cc1	5%	.	.	23µM*	.	23µM*
O=C(NC(NC(=S)Nc1cccc(Cl)c1)C(Cl)(Cl)Cl)OCc1ccccc1 (stereo not drawn)	?	?	?	18µM*	?	?
CCOC(=O)c1ccc(N2C(=O)c3[nH]nc(-c4ccc(OCC)cc4)c3C2c2ccc(OC)cc2OC)cc1 (stereo not drawn)	-23%	.	.	18µM*	.	21µM*
COc1ccc(Cl)cc1NC(=O)Cn1c(=O)n(Cc2ccc(F)cc2)c(=O)c2cccnc21	-16%	.	.	9.2µM*	.	?
Cc1cc(C)n(-c2nc(C)c(C)c(=O)n2CC(=O)Nc2ccc([N+](=O)[O-])cc2)n1	-18%	.	.	21µM*	.	?
O=C(Nc1cc(F)c(F)c(F)c1)N1CC2CC(C1)[C@H]1CCCC(=O)N1C2 (stereo partly drawn)	25%	.	.	.	.	.
CCCN(CCC)c1ccc(/C=C/c2ccnc3ccccc23)cc1	.	.	.	5µM*	.	7.1µM*
Cc1ccc(NC(=O)C2CCCN(S(=O)(=O)c3ccc(C)cc3)C2)cc1 (stereo not drawn)	-10%	.	.	16µM*	.	16µM*
Cc1ccc(NC(C)(C)c2nnnn2-c2ccc(C)cc2)cc1	28%	.	.	.	.	.
O=C(/C=C/c1ccccc1[N+](=O)[O-])N1CCN(c2ccccc2F)CC1	-27%	8%	-6	1%	5%	?
Cc1nc(-c2ccccc2)n(CC(=O)Nc2ccc(F)c(Cl)c2)c(=O)c1CCO	8%	.	.	.	.	.
SMILES	12-LOX inh	HT1080 IDH1KD tx	IL1B secr inh	TDP1 cell noCPT	HT1080-NT tox	DT40 TDP1 CPT
N#Cc1cc(C(=O)c2ccccc2O)cn(-c2ccc(C(=O)O)cc2)c1=O	0%	.	.	.	.	.
O=C(c1ccccc1)N1CCN(CC#Cc2ccccc2)CC1	8%	-5%	-12	-17%	-8%	7%
CC(=O)n1cc(N(C(=O)CCl)c2ccc(C)cc2)c2ccccc21	?	2.9µM*	-95*	1.6µM*	2.3µM*	3.3µM*
Cc1ccc(C(NC(=O)c2ccccc2)c2cccnc2)cc1C (stereo not drawn)	-2%	.	.	.	.	.
CCOc1ccc(Cn2c(CNS(=O)(=O)c3c(C)cc(C)cc3C)nc3cccnc32)cc1	-15%	.	.	18µM*	.	?
CCOC(=O)c1ccc(NS(=O)(=O)c2ccc3c(c2)OCCO3)cc1	-21%	.	.	29µM*	.	13µM*
CCOC(=O)[C@]12CCC=C1N(CCC1=CCCCC1)C(=O)[C@H](CC(=O)NCCc1ccccc1OC)C2	?	5%	-1	?	2%	?
COc1cccc(CCC(=O)N2CCCN(c3cc(-c4ccc(Cl)cc4)[nH]n3)CC2)c1	-4%	.	.	.	.	.
CC(C)OCC(O)CN1CCC(Cc2ccccc2)CC1 (stereo not drawn)	5%	2%	5	-5%	0%	6%
COc1cc(NC(=O)COc2cccc3c2OC(C)(C)C3)cc(OC)c1OC	-1%	-1%	0	8.2µM*	-1%	13µM*
S=C(NC1CCCCCC1)NC1CCCC1	-27%	1%	0	?	6%	?
COc1ccc(NC(=O)c2cccc(S(=O)(=O)Nc3ccc(Br)cc3)c2)cn1	?	?	-80*	23µM*	?	?
CC(C)(C)c1ccc(CN2CCN(C(c3ccccc3)c3ccc(Cl)cc3)CC2)cc1 (stereo not drawn)	.	.	.	24µM*	.	13µM*
CCOc1ccccc1NC(=O)CSc1c2c(nc3ccc(Cl)cc13)CCCC2	-21%	.	.	?	.	?
c1ccc(Cn2c(-c3ccco3)nc3nc4ccccc4nc32)cc1	?	?	-9	?	?	13µM*
COc1ccccc1N1CCN(c2nc(C)cc(C)c2C#N)CC1	6%	-8%	4	-25%	1%	-13%
Cc1ccc(C(C(=O)NCc2ccco2)N(C(=O)CNC(=O)c2cccs2)c2c(C)cccc2C)cc1 (stereo not drawn)	?	12%	-22	?	12%	?
CCOC(=O)c1c(C)oc2nc(C)nc(NCc3ccccc3OC)c12	?	.	.	15µM*	.	12µM*
Cc1ccc(Nc2nc(N)nc(CSc3nc4ccccc4s3)n2)cc1	2%	?	-70*	?	?	?
